# Test results from PubChem BioAssay (NCATS).
# Where “and” joins values, the source holds several entries; their conditions need not be identical. Identical values can stand only once. Values without a mark were called inactive. Results filed as inconclusive are left out. Where a call stands in place of a potency, no number is given. Calls of active or inactive are those of the source. Unless noted, calls come from the whole dose curve; as a rule, active = well fitted curve in the direction sought with a large enough effect; inconclusive = small, poorly fitted or top-dose-only effect, or another doubt; inactive = no such curve, though single readings can be large; an effect the other way counts as inactive or inconclusive.
# Columns and labels:
# [1] = qHTS to identify inhibitors of the type 1 interferon - major histocompatibility complex class I in skeletal muscle: primary screen against the NCATS Mechanism Interrogation Plate v5.0 (MIPE) Libary (AID 1347411); note: nearly all actives have a fitted effect of over 65% in size; note: potency is the fitted concentration of half-maximal effect
# Method in brief: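 Immortalized human C25cl48 myoblasts with HiBit knocked into endogenous HLA-B*08:01 were stimulated with 4.0 ng/ml IFN-beta and exposed to compounds (11-point 1:3 titration, top 46 uM final) for 24 hrs at 37 C; HiBiT lytic luminescence measured.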
# [2] = biological target: Calcium and integrin-binding protein 1 (Homo sapiens) (UniProt Q99828); test: Primary qHTS for Identification of Calcium Integrin Binding Protein 1 (CIB1) Competitor (AID 1508620);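 note: GST tagged CIB1 binding a fluorescein labelled alphaIIb integrin peptide tracer; top concentration of the series differs between compounds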
# Method in brief: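 Fluorescence polarization competition: GST-tagged CIB1 (1 uM final) preincubated with compound 15 min at room temperature, then FITC-labelled alphaIIb peptide (100 nM final) added. After 15 min at room temperature, polarization read at Ex 480/Em 540.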
# [3] = biological target: Protein phosphatase 1D (Homo sapiens) (UniProt O15297); test: RapidFire Mass Spectrometry qHTS Assay for Modulators of WT P53-Induced Phosphatase 1 (WIP1) (AID 1347424);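 note: amount of dephosphorylated VEPPL-S-QETFS peptide product formed by WIP1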; note: potency is the fitted concentration of half-maximal effect
# Method in brief: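 10 nM WIP1 preincubated with compounds 1 hr at room temperature in pH 7.5 Tris buffer with 30 mM MgCl2, 1 mM TCEP; 2 uM VEPPL-pS-QETFS phosphopeptide for 5 min, formic acid quench; dephosphorylated product quantified by RapidFire MS against labelled standard.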
# [4] = biological target: Protein phosphatase 1D (Homo sapiens) (UniProt O15297); test: Rhodamine-PBP qHTS Assay for Modulators of WT P53-Induced Phosphatase 1 (WIP1) (AID 1347425)
# Method in brief: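 WIP1 (5 nM final) was preincubated with compound for 1 hour at room temperature. It then dephosphorylated 10 uM VEPPL-pS-QETFS peptide in Tris-HCl pH 7.5 with 30 mM MgCl2. Released Pi was detected by 10 uM Rh-PBP fluorescence (ex 525/em 598 nm) read at 1-min intervals for 11 min, as delta f1 - f0.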
# [5] = Primary qHTS for inhibitors of La Crosse Virus (LACV) - induced cell death in SH-SY5Y cells (AID 1508616);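 note: top concentration of the series differs between compounds; higher means more rescue of cells from virus-induced death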
# Method in brief: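 Luminescent ATP readout (ATPLite 1step, 5 min room temperature) measured rescue from LACV-induced death after 6 days of infection at 0.01 MOI; normalized to infected DMSO wells and uninfected DMSO wells.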
# [6] = Primary qHTS for inhibitors of SARS-S pseudo-typed particle cell entry (AID 1479145; calls by dose curve; note: series mostly up to about 57 µM; nearly all actives have a fitted effect of over 45% in size)
# [7] = Primary qHTS for Huh7 cytotoxicity: counterscreen for inhibitors of MERS-S pseudotyped particle cell entry (AID 1479147; calls by dose curve)
# [8] = Primary qHTS for inhibitors of MERS-S pseudo-typed particle cell entry (AID 1479149; calls by dose curve; note: series mostly up to about 57 µM; nearly all actives have a fitted effect of over 60% in size)
# [9] = Primary qHTS for Vero E6 cytotoxicity: counterscreen for inhibitors of SARS-S pseudo-typed particle cell entry (AID 1479150; calls by dose curve)
# [10] = biological target: Calcium and integrin-binding protein 1 (Homo sapiens) (UniProt Q99828); test: Confirmatory qHTS for Identification of Calcium Integrin Binding Protein 1 (CIB1) Competitor (AID 1508617); note: potency is the fitted concentration of half-maximal effect; nearly all actives have a fitted effect of over 65% in size
# Method in brief: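 FP competition: CIB1-GST (1 uM final) in 5 mM HEPES pH 7.4, 125 mM NaCl, 5 mM CaCl2, 0.01% Tween20 preincubated 15 min RT with compounds (up to 114 uM), then FITC-alphaIIb peptide (100 nM), 15 min RT; Ex 480/Em 540.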
# [11] = Confirmatory qHTS for VERO E6 Cytotoxicity Assay: Counterscreen for SARS-CoV-2 CPE Assay (AID 1508605; calls by dose curve; note: series mostly up to about 20 µM; nearly all actives have a fitted effect of over 60% in size)
# [12] = Confirmatory qHTS for activators (rescue) of SARS-CoV-2 Cytopathic Effect (CPE) (AID 1508606; calls by dose curve; note: potency is the fitted concentration of half-maximal effect; nearly all actives have a fitted effect of over 70% in size)
# [13] = Validation qHTS assay for inhibitors of Activation Induced Cytidine Deaminase (AID): UDG Counterscreen signal (AID 1347427)
# Method in brief: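 Counterscreen read of UDG activity (2 U/mL, 4/3x) in the FRET deamination format with AID (1 uM, 4/3x), DJC20/DJC23 substrates (250 nM, 4x), 4 h at room temperature. NaOH stop, fluorescence at 560 ex/665 em.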
# [14] = biological target: Single-stranded DNA cytosine deaminase (Homo sapiens) (UniProt Q9GZX7); test: Validation qHTS assay for inhibitors of Activation Induced Cytidine Deaminase (AID): AID signal (AID 1347429)
# Method in brief: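 AID and UDG were combined and compounds added at final up to 114 uM, then DJC20/DJC23 FRET substrate was added for 4 hr at room temperature. NaOH was then added for 30 min before fluorescence was read at 540/590 nm.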
# [15] = biological target: Calcium and integrin-binding protein 1 (Homo sapiens) (UniProt Q99828); test: Validation qHTS for Identification of Calcium Integrin Binding protein 1 (CIB1) Competitor (AID 1508618)
# Method in brief: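 Fluorescence polarization with 1 uM CIB1-GST and 100 nM FITC-alphaIIb peptide in HEPES pH 7.4, NaCl, 5 mM CaCl2, Tween20. Compounds at up to 114 uM final, preincubated with protein 15 min; read after 15 min more at RT.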
# [16] = Counterscreen qHTS for small molecule stabilizers of the endoplasmic reticulum resident proteome: GLuc-NoTag assay (AID 1508627);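 note: SH-SY5Y cells given compound then 100 nM thapsigargin to empty ER calcium; series mostly up to about 76 µM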
# Method in brief: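 SH-SY5Y cells stably expressing constitutively secreted GLuc without SERCaMP tag, exposed to compound for 19 hr, then to 100 nM thapsigargin for 4 hr at 37C. Medium luciferase was read by coelenterazine luminescence without lysis.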
# [17] = Confirmatory qHTS for small molecule stabilizers of the endoplasmic reticulum resident proteome: Secreted ER Calcium Modulated Protein (SERCaMP) assay (AID 1508628);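 note: SH-SY5Y cells given compound 16 h then thapsigargin 100 nM for 4 h; series mostly up to about 76 µM; nearly all actives have a fitted effect of over 40% in size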
# Method in brief: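 We seeded SH-SY5Y-GLuc-SERCaMP cells, added compounds (three concentrations in the primary run, eleven up to 76.6 uM in confirmation), incubated 16 h, depleted ER calcium with thapsigargin, and read luciferase 4 h later.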
# [18] = Cell Viability qHTS for small molecule stabilizers of the endoplasmic reticulum resident proteome (AID 1508629); settings: cell viability counter-screen, 100 nM thapsigargin for final 4 h;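 note: potency is the fitted concentration of half-maximal effect; compound exposure about 46 h in total before the viability read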
# Protein phosphatase 1D (Homo sapiens), sequence (O15297 whole entry, looked up): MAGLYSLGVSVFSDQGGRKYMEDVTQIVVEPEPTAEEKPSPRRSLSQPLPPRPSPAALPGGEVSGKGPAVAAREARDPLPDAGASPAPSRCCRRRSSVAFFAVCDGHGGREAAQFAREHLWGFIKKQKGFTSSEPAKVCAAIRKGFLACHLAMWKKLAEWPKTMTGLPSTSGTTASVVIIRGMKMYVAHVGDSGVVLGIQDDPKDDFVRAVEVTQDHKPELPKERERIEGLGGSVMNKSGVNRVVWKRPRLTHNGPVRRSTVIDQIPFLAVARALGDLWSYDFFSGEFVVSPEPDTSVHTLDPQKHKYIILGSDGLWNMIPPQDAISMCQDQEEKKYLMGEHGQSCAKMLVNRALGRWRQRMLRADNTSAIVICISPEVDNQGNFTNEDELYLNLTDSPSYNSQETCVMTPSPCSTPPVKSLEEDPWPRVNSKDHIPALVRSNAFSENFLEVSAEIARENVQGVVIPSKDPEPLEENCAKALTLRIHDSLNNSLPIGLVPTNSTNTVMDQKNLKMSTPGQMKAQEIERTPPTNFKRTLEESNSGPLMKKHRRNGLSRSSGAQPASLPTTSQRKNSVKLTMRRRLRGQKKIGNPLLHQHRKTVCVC
# Calcium and integrin-binding protein 1 (Homo sapiens), sequence (Q99828 whole entry, looked up): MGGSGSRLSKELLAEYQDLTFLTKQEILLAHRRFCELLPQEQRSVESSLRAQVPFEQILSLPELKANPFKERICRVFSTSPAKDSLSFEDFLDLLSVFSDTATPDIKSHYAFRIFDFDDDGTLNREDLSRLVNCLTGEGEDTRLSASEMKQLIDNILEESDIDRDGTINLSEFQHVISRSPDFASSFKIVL
# Single-stranded DNA cytosine deaminase (Homo sapiens), sequence (Q9GZX7 whole entry, looked up): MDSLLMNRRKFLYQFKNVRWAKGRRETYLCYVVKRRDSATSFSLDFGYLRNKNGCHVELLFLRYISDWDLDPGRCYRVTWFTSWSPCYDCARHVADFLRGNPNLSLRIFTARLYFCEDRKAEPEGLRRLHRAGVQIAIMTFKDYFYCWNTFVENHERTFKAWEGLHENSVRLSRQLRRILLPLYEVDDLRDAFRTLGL
structure (smiles),measurement,setting,value
O=C(NCC1CCOCC1)c1cnc(Nc2ccc(Cl)cc2Cl)nc1C(F)(F)F,Potency,[1],inactive
same,outcome,[2],inactive
O=C1C=CC[C@@H]2[C@H]3CCCN4CCC[C@@H](CN12)[C@@H]34,Potency,[1],inactive
Clc1ccccc1C(c1ccccc1)(c1ccccc1)n1cccn1,Potency,[1],inactive
same,outcome,[2],inactive
O=C(O)CCCOc1ccc(Cl)cc1Cl,Potency,[3],inactive
same,outcome,[4],inactive
same,outcome,[5],inactive
same,outcome,[2],inactive
CCN1C[C@]2(OC(=O)c3ccccc3NC(C)=O)CC[C@H](OC)[C@@]34[C@H]5CC6[C@@H](OC)C[C@](O)(C(C[C@@H]23)[C@@H]14)[C@@]5(O)[C@@H]6OC,Potency,[1],inactive
same,outcome,[2],inactive
CC(C)[C@]12O[C@H]1[C@@H]1O[C@]13[C@]1(O[C@H]1C[C@H]1C4=C(CC[C@@]13C)C(=O)OC4)[C@@H]2O,Potency,[1],0.0829 µM (active)
same,outcome,[2],inactive
COC1=C[C@@H]2[C@@H]3Cc4ccc(OC)c(O)c4[C@]2(CCN3C)CC1=O,Potency,[1],inactive
same,outcome,[2],inactive
CN(C)[C@@H]1C(=O)C(C(N)=O)=C(O)[C@@]2(O)C(=O)C3=C(O)c4c(O)cccc4[C@@](C)(O)[C@H]3[C@H](O)[C@@H]12,Potency,[1],inactive
same,Potency,[6],inactive
same,Potency,[7],inactive
same,Potency,[8],inactive
same,Potency,[9],inactive
CCOC(=O)Nc1ccc(NCc2ccc(F)cc2)cc1N,Potency,[1],inactive
same,outcome,[2],inactive
CCCCCCCCCCCCCCCC[N+](C)(C)C,Potency,[3],inactive
same,outcome,[4],inactive
same,Potency,[7],inactive
same,outcome,[5],inactive
same,Potency,[10],70.8 µM (active)
CO/C=C(/C(=O)OC)c1ccccc1Oc1cc(Oc2ccccc2C#N)ncn1,Potency,[3],inactive
same,outcome,[4],inactive
same,outcome,[5],inactive
same,outcome,[2],inactive
CC(C)[C@H]1C(=O)N[C@H](CO)Cc2c[nH]c3cccc(c23)N1C,Potency,[1],inactive
same,Potency,[11],inactive
same,Potency,[12],1.39 µM (active)
same,outcome,[2],inactive
CCCCCCCCCC(CC)c1ccc(S(=O)(=O)O)cc1 (stereo unspecified),Potency,[3],1 µM (active)
same,outcome,[5],inactive
same,outcome,[2],inactive
CN[C@@H](C)[C@H](O)c1ccccc1,Potency,[3],inactive
same,outcome,[4],inactive
same,outcome,[5],inactive
Cc1ccccc1-n1c(Cn2cnc3c(N)ncnc32)nc2cccc(C)c2c1=O,Potency,[1],inactive
same,outcome,[2],inactive
CC1(N2CCC(n3c([C@@H]4CCCNC4)nc4ccccc43)CC2)CCCCCCC1,Potency,[1],inactive
same,Potency,[11],inactive
same,Potency,[12],2.82 µM (active)
CCNC(=O)C[C@@H]1N=C(c2ccc(Cl)cc2)c2cc(OC)ccc2-n2c(C)nnc21,Potency,[1],inactive
same,outcome,[2],inactive
CC1=C(O)C(=O)C=C2C1=CC=C1[C@@]2(C)CC[C@@]2(C)[C@@H]3C[C@](C)(C(=O)O)CC[C@]3(C)CC[C@]12C,Potency,[1],0.829 µM (active)
same,Potency,[10],22.4 µM (active)
C/C=C(/C)C(=O)O[C@H]1C(C)=C2[C@H]([C@@H]1OC(=O)CCCCCCC)[C@@](C)(OC(C)=O)C[C@H](OC(=O)CCC)[C@@]1(O)[C@H]2OC(=O)[C@@]1(C)O,Potency,[1],0.0165 µM (active)
same,outcome,[13],inactive
same,outcome,[14],inactive
same,outcome,[15],inactive
same,outcome,[2],inactive
same,Potency,[16],inactive
same,Potency,[17],inactive
same,Potency,[18],251 nM (active) and 224 nM (active)
O=C(Oc1ccc([N+](=O)[O-])cc1)N1CCC(C(O)(c2ccc3c(c2)OCO3)c2ccc3c(c2)OCO3)CC1,Potency,[1],inactive
same,outcome,[2],inactive
O=C(O)CNC(=O)c1c(O)c2ccccc2n(Cc2ccccc2)c1=O,Potency,[1],inactive
same,outcome,[2],inactive
O=S(=O)(F)Cc1ccccc1,Potency,[1],inactive
same,outcome,[2],inactive
O=c1[nH]c2ccccc2n1C1CCN(Cc2ccc(-c3[nH]c4cc5ncnc5cc4nc3-c3ccccc3)cc2)CC1,Potency,[1],inactive
same,outcome,[2],inactive
